# According to PubChem BioAssay AID493201 (National Center for Advancing Translational Sciences (NCATS), 2011):
# Records with an inconclusive call do not appear. Where a call stands in place of a potency, no number is given. The source made the active and inactive calls. Calls come from the whole dose curve; as a rule, active = well fitted activation curve with a large enough effect; inconclusive = small, poorly fitted or top-dose-only effect; inactive = no such curve, though single readings can be large or run the other way.
# Test: qHTS Assay for Identifying a Potential Treatment of Ataxia-Telangiectasia: Secondary assay (no NCS) hit validation;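 note: phosphorylated KAP1 signal as a proxy for ATM-like kinase activity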
# Details: A-T patient fibroblasts, AlphaLISA, no DNA damage added, 90 min; series mostly up to 76.9 µM
# Summary of the method: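 Without NCS-induced DNA breaks, ATM-like activity scored as phospho-KAP1 AlphaLISA signal (pKAP1/total KAP1 bead pair) in ATM-null F2112 fibroblasts; compound series up to 76.7 uM final, 37C incubation, lysates read on AlphaScreen protocol.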
# Potency is the fitted concentration of half-maximal effect.
row,Structure (SMILES),Potency
1,CCOC(=O)Cc1csc(NC(=O)CSc2nnc(C(C)C)n2C)n1,inactive
2,Cc1ccc(NC(=O)CSc2nnc([C@H](C)NC(=O)OC(C)(C)C)o2)c(C)c1,inactive
3,CCN(CC)CCNC(=O)CCc1c(C)nc2c(c(C)nn2-c2ccc(C)cc2)c1C,inactive
4,CCOc1ccc(C(=O)NC(=S)Nc2cccnc2)cc1[N+](=O)[O-],inactive
5,C/C(CCC1CC(C)OC1=O)=N\NC(N)=S (stereo not given),inactive
6,CC(C)(C)n1nc2c(c1NC(=O)C1CC(=O)N(c3ccc(Cl)cc3)C1)CS(=O)(=O)C2 (stereo not given),inactive
7,O=C(CCC(=O)c1ccc(F)cc1)Nc1cccc(Br)c1,inactive
8,CC(=O)Nc1ccc(NC2=CC(=O)c3ccccc3C2=O)cc1,inactive
9,CN(C)C(=O)CN(C)S(=O)(=O)c1ccc(Cl)cc1,inactive
10,CCn1nc(C)c(/C=N/NC(=O)Cn2cncn2)c1C,inactive
11,COc1ccc(Oc2ncnc3c2oc2ccc(Br)cc23)cc1,inactive
12,O=C(NC12CC3CC(CC(C3)C1)C2)c1cccc(OC(F)F)c1,inactive
13,O=C(O)CCC(=O)NN1C(=O)c2ccccc2NC1c1ccco1 (stereo not given),inactive
14,Cc1nc(Nc2ccc(Cl)cc2)c2oc3ccccc3c2n1,inactive
15,COc1ccc(-c2nn(C)c(=O)[nH]2)cc1,inactive
16,CC(=O)/C(N=Nc1nc2c([nH]1)c(=O)n(C)c(=O)n2C)=C(\C)O,inactive
17,COc1ccccc1NC(=O)C1CCCN(S(=O)(=O)c2ccc(-n3cnnn3)cc2)C1 (stereo not given),inactive
18,CCOc1ccc(NC2=NCC(=O)N2Cc2cccs2)cc1,inactive

row,Structure (SMILES),Potency
1,COc1ccccc1Nc1nc(NCCCN(C)C)nc(N)c1[N+](=O)[O-],2.6 µM (active)
2,COc1ccc(C(CNC(=O)C(Cc2ccccc2)NC(N)=O)N(C)C)cc1 (stereo not given),inactive
3,O=C(CCCC(=O)N1CCCC1)N1CCCC1,inactive
4,COc1ccccc1OC(=O)Nc1ccc(Cl)cc1,3.28 µM (active)
5,OC1(CC#CCN2CCCCC2)c2ccccc2-c2ccccc21,inactive
6,O=C(CSc1nnc(CNC(=O)c2ccccc2)o1)NCCc1ccccc1,inactive
7,S=c1[nH]nc(COc2ccccc2)n1/N=C/c1ccccc1Cl,inactive
8,O=C1CN(C(=O)NCC(=O)N[C@H](C(=O)O)c2ccccc2)c2ccccc2N1,inactive
9,CNC(=S)N/N=C/c1ccc2c(c1)OCCO2,inactive
10,O=C(O)CCCN1C(=O)/C(=C/C=C/c2ccco2)SC1=S,inactive
11,CN(C)c1ccc2nc3ccc(=[N+](C)C)cc-3sc2c1,14.6 µM (active)
12,COc1cccc(C(=O)NOCc2ccc(C)cc2)c1OC,inactive
13,O=C(CSc1ccccn1)N/N=C/C=C/c1ccccc1,inactive
14,Cc1c(Cc2ccccc2)c(NCCCO)n2c(nc3ccccc32)c1C#N,inactive
15,CN(CCc1ccccn1)C(=O)c1cc(COc2ccc(F)cc2F)on1,inactive
16,Cc1ccnc(NC(=O)c2ccccc2NC(=O)c2ccccc2)c1,inactive
17,COc1cc(/C=N/NC(=O)c2c(C)nc3ccc(Cl)cn23)cc(OC)c1OC,3.68 µM (active)
